Most compounds without a hit are left out; they make up all but 4.1% or so of the library.
AMA1-RON2 inh: AMA1-RON2 (P. falciparum) interaction inhibition; AlphaScreen AMA1-biotinylated RON2 peptide binding; Potency, µM (series often up to 58.2 µM), without a hit: at the highest dose activity change, negative = inhibition, hits mostly inhibitors; hit rate 0.2% among 360,000;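 note: 0% = vehicle wells and -100% = peptide control; nearly all actives have a fitted effect of over 45% in size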
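AMA1 (3D7) with his tag at 25 nM final met compounds first, then biotinylated RON2 peptide at 25 nM; detection used donor plus acceptor beads, 10 µg/mL apiece, read by AlphaScreen after 30 min at room temperature.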
AmpC detergent: blocks E. coli AmpC beta-lactamase in detergent assay; P00811; AmpC hydrolysis of nitrocefin, absorbance 480 nm, 0.01% Triton; Potency, µM (titrated, usually from 114 µM), for inactives: top-dose activity change, negative = inhibition, usual class: inhibitors; hit rate 0.041% among 370,000;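 note: 0% = no-compound wells and -100% = no-enzyme wells; nearly all actives have a fitted effect of over 25% in size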
Target sequence (P00811 whole entry, looked up): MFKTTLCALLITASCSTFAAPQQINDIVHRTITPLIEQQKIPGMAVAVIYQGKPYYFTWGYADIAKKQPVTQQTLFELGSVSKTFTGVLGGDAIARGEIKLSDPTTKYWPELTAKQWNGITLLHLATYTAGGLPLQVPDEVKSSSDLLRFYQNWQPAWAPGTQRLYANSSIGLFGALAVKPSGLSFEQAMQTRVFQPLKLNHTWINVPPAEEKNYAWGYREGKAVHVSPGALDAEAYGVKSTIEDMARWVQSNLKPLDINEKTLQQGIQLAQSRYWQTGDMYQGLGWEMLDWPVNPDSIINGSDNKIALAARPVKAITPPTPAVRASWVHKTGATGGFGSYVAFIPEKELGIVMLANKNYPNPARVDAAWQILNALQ
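20 mM phosphate pH 7.0 + 0.01% (detergent screen) or 0.0001% Triton X-100; 5.3 nM AmpC reagent; cpd preinc 15 min RT; nitrocefin (800 uM stock) to start; A480 q20 s × 4 min; Activity was normalised to no-enzyme and no-compound control wells.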
AmpC inh no detg: blocks E. coli AmpC beta-lactamase in detergent-free assay. P00811. AID 485341. hit rate 0.52% among 330,000. AmpC nitrocefin hydrolysis, absorbance 480 nm, 0.0001% Triton. Potency, µM (titrated, usually from 57.1 µM), for the others: at the highest dose activity change, negative = inhibition, most hits filed as inhibitors;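 note: plate controls were no compound for no effect and no enzyme for full effect; nearly all actives have a fitted effect of over 20% in size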
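AmpC (5.3 nM in the dispensed reagent) in 20 mM phosphate pH 7.0 with 0.01% (detergent screen) or 0.0001% Triton X-100 was preincubated with compounds for 15 min at room temperature. Nitrocefin was then added from an 800 uM solution, and hydrolysis was followed at 480 nm.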
FMDV antiviral: foot and mouth disease virus antiviral activity. FMDV antiviral cell-based qHTS. Potency, µM (highest dose often 57.9 µM), inactives show top-dose activity change, negative = inhibition, usual class: inhibitors. hit rate 1.2% among 410,000. AID 1159524; calls by dose curve; tested in HEK293T cells; note: read-out not given here; nearly all actives have a fitted effect of over 45% in size
Sm TGR inh: S. mansoni TGR enzyme inhibition; Q962Y6; purified TGR, DTNB reduction, TNB absorbance 405 nm; Potency, µM (titrated, usually from 114 µM), inactives show at the top dose activity change, negative = inhibition, usual class: inhibitors; hit rate 3% among 360,000; AID 485364; note: nearly all actives have a fitted effect of over 60% in size
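First, TGR (20 nM dispensed) and NADPH were mixed with compound. Second, a 15 min room-temperature incubation followed. Third, further NADPH and then DTNB were added to start the reaction. Finally, TNB absorbance was monitored kinetically.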
The depositor's hits bear a star; ? = inconclusive; / = no result shown; [ ] = remark or other dose. Unless noted, calls come from the whole dose curve; as a rule, active = well fitted curve in the direction sought with a large enough effect; inconclusive = small, poorly fitted or top-dose-only effect, or another doubt; inactive = no such curve, though single readings can be large; an effect the other way counts as inactive or inconclusive. Unless noted, % is set by controls: 0 for no effect and ±100 for the full control effect; potency is the fitted concentration of half-maximal effect.

SMILES	AMA1-RON2 inh	AmpC detergent	AmpC inh no detg	FMDV antiviral	Sm TGR inh
O=C(CC1SC(=O)N(c2ccccc2)C1=O)Nc1ccccc1 (centres undefined)	46%	-4%	-21%	32%	?
CCS(=O)(=O)c1ncc(N(Cc2ccco2)Cc2ccccc2F)c(C(=O)Nc2cccc(Cl)c2)n1	/	11%	/	-10%	4%
COc1ccc(N(C)C(=O)NCc2noc3ccc(C)cc23)c(OC)c1	/	4%	/	-14%	9%
CCCCC[C@H](O)/C=C/[C@H]1C(=O)C=C[C@@H]1C/C=C\CCCC(=O)O	/	/	/	-12%[6.7 µM]	/
O=c1/c(=C\c2cccn2-c2ccccc2)sc2nc3ccccc3n12	-11%	-11%	-14%	7%	-8%
O=c1oc2ccccc2c(Cl)c1CN1CCCCC1	-2%	1%	-14%	?	4.5µM*
CC(C)c1nnc(NC(=O)c2nc(S(=O)(=O)Cc3ccc(F)cc3)ncc2Cl)s1	62%	-1%	-39%	-21%	25µM*
O=C(/C=C/c1ccco1)N(Cc1ccc(Cl)cc1)C1CCS(=O)(=O)C1 (centres undefined)	42%	-1%	45%	-3%	3.2µM*
N#Cc1ccc(OC(=O)c2cnccn2)cc1	?	?	-8%	-12%	22µM*
CCN(CC)C(NC(=O)Cc1ccccc1)C(Cl)(Cl)Cl (centres undefined)	3%	2%	2%	8%	18µM*
COc1ccccc1CNC(=O)C1CCCN(S(=O)(=O)c2ccc3c(c2)oc(=O)n3C)C1 (centres undefined)	/	9%	/	0%	2%
Oc1cccc(C(Nc2nccs2)c2ccc3cccnc3c2O)c1 (centres undefined)	-27%	8%	-42%	-10%	18µM*
COCCN1CCN(C(=O)c2cnn(-c3nccc(-c4ccco4)n3)c2C2CC2)CC1	/	/	/	5%	/
COc1cc2c(cc1OC)CN(C(=O)c1ccccc1C(=O)O)CC2	-14%	?	-9%	-3%	79µM*
Cc1ccc2c(c1)N=C(c1ccccc1)CC(C(Cl)Cl)=N2	60%	-1%	-27%	13%	16µM*
CSc1cccc(NC(=O)c2cc(S(=O)(=O)N3CCc4ccccc43)cn2C)c1	-10%	-16%	10µM*	-12%	2%
COc1ccc(-c2cc(C(F)(F)F)nc(S(=O)(=O)CCC(=O)N3CCOCC3)n2)cc1	-1%	1%	-3%	-11%	28µM*
